Screening results as filed in PubChem.
IDH1 R132H inh: human IDH1 R132H inhibition | IDH1-R132H enzyme, NADPH consumption, diaphorase/resazurin fluorescence | Potency, µM (titrated, usually from 76.6 µM), for the others: top-dose activity change, negative = inhibition, actives largely listed as inhibitors | hit rate 0.093% among 390,000 | AID 602179; further: potency means the concentration at half of the fitted maximal effect; on the % scale 0 is the no-effect control and ±100 the full control effect; nearly all actives have a fitted effect of over 65% in size
Target sequence (O75874 whole entry R132H, stated change not applied): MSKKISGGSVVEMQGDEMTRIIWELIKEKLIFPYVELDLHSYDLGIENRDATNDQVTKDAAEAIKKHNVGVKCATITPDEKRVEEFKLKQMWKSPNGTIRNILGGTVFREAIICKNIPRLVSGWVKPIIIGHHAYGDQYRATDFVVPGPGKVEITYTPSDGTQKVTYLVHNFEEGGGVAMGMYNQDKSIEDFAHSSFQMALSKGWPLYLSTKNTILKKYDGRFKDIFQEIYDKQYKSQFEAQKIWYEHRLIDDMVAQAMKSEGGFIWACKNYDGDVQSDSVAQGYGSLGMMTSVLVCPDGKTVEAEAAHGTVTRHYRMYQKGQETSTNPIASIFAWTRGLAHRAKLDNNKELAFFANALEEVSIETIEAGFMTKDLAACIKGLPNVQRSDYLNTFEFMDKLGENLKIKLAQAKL
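IDH1-R132H (0.5 ug/mL) preincubated 30 min with compound, then NADPH (0.016 mM) and alpha-KG (2 mM) added; 80 min at RT, pH 7.5. Remaining NADPH coupled via diaphorase/resazurin to fluorescence (540/590 nm); concentration-response curves normalized to no-enzyme control.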
TDP-43 yeast inh: rescues yeast growth from TDP-43 toxicity | TDP-43 expressing yeast growth rescue, BacTiter-Glo, 24 h | Potency, µM (doses to about 46.1 µM), for the others: at the highest dose growth rescue (activation), most hits filed as activators | hit rate 1.8% among 410,000; further: potency means the concentration at half of the fitted maximal effect; % of control where 0% means no effect; nearly all actives have a fitted effect of over 50% in size
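Luminescence from BacTiter-Glo reports growth of TDP-43-expressing yeast after 24 hr at 30 deg C with compound. Cells were raffinose-pregrown to mid-log, then seeded in galactose medium at OD600=0.02.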
FUS suppressor: FUS proteinopathy suppression in yeast; Potency, µM (doses to about 76.6 µM), most hits filed as activators; S. cerevisiae FUS-expressing, growth rescue, OD600, 24 h; hit rate 0.24% among 390,000;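 further: potency means the concentration at half of the fitted maximal effect; plate controls were DMSO vehicle for no effect and reference control for full effect; nearly all actives have a fitted effect of over 55% in size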
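Yeast FUS proteinopathy model; galactose-induced FUS (2%), starting OD 0.005. Cpds in dilution series, 24hr, 30C, 99% humidity. Abs 600 nm growth. Pos ctrl CP55940 (top 92uM final); neg ctrl DMSO.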
aSyn rescue: inhibitors of alpha-synuclein toxicity in yeast | Yeast expressing alpha-synuclein, growth rescue, BacTiter-Glo, 24 h | Potency, µM (doses to about 46.1 µM), inactives show top-dose growth rescue (activation), most hits filed as activators | hit rate 0.14% among 370,000; further: potency means the concentration at half of the fitted maximal effect; % of control where 0% means no effect; nearly all actives have a fitted effect of over 65% in size
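Screening used galactose-induced yeast with toxic alpha-synuclein levels, exposed to compound for 24 hr at 30 deg C. Cell growth, read with BacTiter-Glo luminescence, gave the measured signal.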
LDHA block: blocks human lactate dehydrogenase A | hit rate 0.15% among 480,000 | P00338 | activity change, % (values are at about 110 or 230 µM) | purified LDHA, NADH/diaphorase-resazurin fluorescence; stronger effect = lower value; in the data active means activity change below about -30%; inconclusive means mostly about -25% to -30%;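 further: plate controls were DMSO wells for no effect and wells without enzyme for full effect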
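Human LDH5 (2 nM) was incubated with 0.06 mM NADH and 0.2 mM pyruvate for 5 min at room temperature in Tris pH 7.4. Remaining NADH was coupled through diaphorase/resazurin, and resorufin fluorescence was read at 0 and 20 min.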
Abeta rescue: compounds reversing amyloid beta toxicity in yeast | yeast expressing A-beta42, growth rescue, OD600, 48 h; response scale: 0% DMSO, 100% iron-clioquinol control | Potency, µM (doses to about 46.1 µM), usual class: activators | hit rate 0.063% among 410,000 | AID 1347071; further: potency means the concentration at half of the fitted maximal effect; nearly all actives have a fitted effect of over 55% in size
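Yeast growth medium received pinned compounds, then yeast cells expressing toxic A-beta were added; plates incubated at 30 C for 48 hr. Growth read as absorbance at 600 nm, normalized to DMSO and equimolar FeCl3 plus clioquinol controls.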
* = called active by the depositor; i = inactive; ? = inconclusive; . = not tested or not shown. Hits are enriched below; roughly 2% of the tested compounds scored in any of these assays. Unless noted, the call rests on the fitted dose curve; in most records, active means well fitted curve in the direction sought with a large enough effect; inconclusive means small, poorly fitted or top-dose-only effect, or another doubt; inactive means no such curve, though single readings can be large; an effect the other way counts as inactive or inconclusive.

SMILES	IDH1 R132H inh	TDP-43 yeast inh	FUS suppressor	aSyn rescue	LDHA block	Abeta rescue
O=C(NCC(c1ccco1)S(=O)(=O)c1ccc(Cl)cc1)c1ccc(C(F)(F)F)cc1 (stereo not given)	0%	16µM*	i	.	-2	i
N#C/C(=C/c1ccc(N2CCCCC2)o1)c1cccc(F)c1	10%	-25%	32µM*	2%	15	i
CC(=O)Nn1c(C)nc2sc3c(c2c1=O)CCNC3	.	.	.	.	-13	.
Cc1nc2ccc(NS(=O)(=O)c3ccc(F)c(F)c3F)cc2s1	1%	20µM*	i	?	0	i
C/C(=N\NC(=S)NCc1ccccc1)C(C)C	.	.	.	.	-1	.
Cc1ccc(Sc2ncnc3onc(C)c23)cc1	1%	?	i	13%	-2	i
CCc1ccc(C2=Nn3c(nnc3-c3cccs3)SC2)cc1	-17%	11µM*	i	0%	-6	i
CC(C)(C)n1nnnc1C(c1ccccc1)N1CCN(c2ccc(C(F)(F)F)cn2)CC1 (stereo not given)	.	35µM*	i	-1%	-12	i
CC(C)c1nnc(NC(=O)c2nc(S(=O)(=O)Cc3ccc(F)cc3)ncc2Cl)s1	5%	8%	i	12%	0	i
O=C(CCC(=O)c1cccs1)OCc1ccc([N+](=O)[O-])cc1	-2%	11µM*	i	0%	-4	i
CC(C)Sc1nc2c(c(=O)[nH]c(=O)n2C)n1Cc1ccccc1Cl	.	.	.	.	2	.
CC(O)CNC(=O)C(=O)Nc1sc2c(c1C#N)CC(C)(C)OC2 (stereo not given)	.	.	.	.	-1	.
O=C(c1ccco1)N1N=C(c2cccs2)CC1c1ccc(F)cc1 (stereo not given)	1%	?	i	.	0	i
O=C1/C(=C\c2ccc(-c3ccccc3[N+](=O)[O-])o2)C(c2ccccc2)=NN1c1ccccc1	4%	8%	i	0%	3	i
CCN(CC)C(=O)C1CCCN(c2ncnc3c2cnn3-c2cccc(C)c2)C1 (stereo not given)	6%	?	i	15%	2	i
CCOC(=O)c1nnsc1Nc1ccc(C)c(C)c1	1%	11µM*	i	-5%	0	i
Cc1ccc(-c2ccc(=O)n(CC(=O)NCCc3ccc(Cl)cc3)n2)cc1	-7%	22µM*	i	.	1	i
CC1(C(=O)NC2CC3CC2C2CCCC32)CC1(Cl)Cl (stereo not given)	.	.	.	.	-2	.
Cc1cccc(C)c1-n1nnnc1SCC(=O)NCC1(N2CCOCC2)CCCCC1	.	.	.	.	-8	.
O=C(O)CC/C(=C/c1ccc2ccccc2c1)c1nc2ccccc2s1	.	.	.	.	3	.
Cc1cc(C)c2sc(NC(=O)C3=COCCO3)nc2c1	34%	18µM*	?	-2%	-1	i
Cc1cc(/C=N/NC(N)=S)c(C)n1-c1ccc(Cl)cc1	3%	?	?	2%	0	10µM*
CCc1ccc(S(=O)(=O)NCc2csc(-c3ccccc3)n2)s1	11%	3%	i	-5%	0	i
O=C(O/N=C(\c1ccccc1)c1ccccn1)c1ccc(Cl)c(Cl)c1	-6%	30%	i	-8%	-1	?
COc1cccc(NCc2cc(=O)n3[nH]c(-c4ccc(C)cc4)nc3n2)c1	.	.	.	.	11	.
SMILES	IDH1 R132H inh	TDP-43 yeast inh	FUS suppressor	aSyn rescue	LDHA block	Abeta rescue
CCOC(=O)C1=C(O)c2ccccc2C(=O)/C1=C\c1ccc(C)cc1	18%	3.2µM*	.	-76%	128	i
Cc1ccccc1NC(=O)c1cc(=O)c2ccccc2o1	1%	13µM*	i	-10%	-4	i
NC(=O)CSc1nc2ccccc2n1Cc1ccccc1F	3%	23%	i	?	-5	i
Cc1onc(-c2c(F)cccc2Cl)c1C(=O)c1ccccc1O	4%	-30%	i	15%	-4	i
CC(C)c1ccc(-n2cnn(-c3ncccc3[N+](=O)[O-])c2=O)cc1	9%	11µM*	i	-3%	-5	i
Cc1cccc(OCC(=O)Nc2nc3c(s2)CC(C(C)(C)C)CC3)c1C (stereo not given)	-8%	-17%	i	.	-2	i
O=C1/C(=C\c2ccccc2)CCc2ccccc21	.	.	.	.	1	.
C=CCn1c(C)cc(C(=O)CSc2nc3ccccc3o2)c1C	7%	22µM*	i	5%	5	i
Cc1ccc2cc3cc(C(=O)N4CCN(C(=O)c5ccco5)CC4)sc3nc2c1	-1%	13µM*	i	-1%	-1	i
CC1=C(C(=O)NCc2cccc(Br)c2)C2(CCCCC2)OC1=O	-2%	18µM*	i	.	2	i
C[C@H](CO)N1C[C@H](C)[C@H](CN(C)S(=O)(=O)c2cccs2)Oc2ccc(NC(=O)Nc3ccc4c(c3)OCO4)cc2CC1=O	0%	23%	25µM*	-1%	3	i
O=C(c1ccc(-c2ccc([N+](=O)[O-])cc2)o1)N1CCCCC1	1%	13µM*	i	0%	-5	i
Cc1ccc(C(C)NC(=O)CSc2nc(CN3CCOCC3)nc3ccccc23)cc1C (stereo not given)	.	.	.	.	0	.
CCOC(=O)c1c(CSc2ccccc2)oc2ccc(O)cc12	13%	20µM*	i	4%	0	i
COc1ccc(NC(=O)c2c(NC(=O)COc3ccc(Cl)cc3)sc3c2CCCCC3)cc1	0%	8.9µM*	i	.	-6	i
COc1ccc(-c2onc(C)c2-c2ccc(C(=O)OC(C)C)o2)c(O)c1	1%	14µM*	i	12%	2	i
COc1cc(C2C3=C(CCCC3=O)Nc3nc(SCc4ccccc4)[nH]c(=O)c32)cc(OC)c1O (stereo not given)	.	.	.	.	68	.
COCCn1cnnc1SCC(=O)Nc1sc2c(c1C#N)CCC2	3%	4%	.	-1%	0	i
Cc1ccc(-c2cc(C(=O)NCC(C)C)c3ccccc3n2)o1	.	.	.	.	1	.
Cc1cc(O)c(-c2n[nH]c3c2C(c2cccc(O)c2)N(Cc2ccco2)C3=O)cc1Cl (stereo not given)	.	.	.	.	0	.
COC(=O)CNC(c1ccccc1)c1cc(Br)ccc1NC(=O)CCN1CCOCC1 (stereo not given)	-8%	?	?	7%	-5	i
CCCCCOc1c(Cl)cc(C(=O)N(Cc2ccc(C)o2)C2CCS(=O)(=O)C2)cc1Cl (stereo not given)	-17%	5%	35µM*	.	5	i
Oc1cccc(C=NN=C2c3ccccc3-c3ccccc32)c1	-2%	28µM*	.	-28%	1	i
